Laboratory results published in PubChem BioAssay (EPA / NIEHS).
Several values for one entry are separate records, joined by “and”; a condition that tells them apart may be missing. Equal entries are not always repeated. More than one record can exist for a structure, and the calls need not agree. Activity calls are given as the source filed them. Rule for the calls: active = hit-call score of the fitted dose curve at least 0.9, where 1 is the maximum; inactive = score below 0.9.

molecular target: Hepatocyte nuclear factor 6 (Homo sapiens) (UniProt Q9UBC0); assay: ATG_HNF6_CIS: Attagene CIS-FACTORIAL HepG2 Assay for human Hepatocyte Nuclear Factor 6 (HNF6) (AID 2282952); conditions: HepG2 Attagene cis-factorial HNF6 reporter transcription; actives raise or lower the signal
Protocol: ATG_CIS is a cell-based, multiplexed-readout assay that uses HepG2, a human liver cell line, with measurements taken at 24 hours after chemical dosing in a 24-well plate.ATG_HNF6_CIS is one of 52 assay component(s) measured or calculated from the ATG_CIS assay. It is designed to make measurements of mRNA induction, a form of inducible reporter, as detected with fluorescence intensity signals by Reverse transcription polymerase chain reaction (RT-PCR) and Capillary electrophoresis technology.Data from the assay component ATG_HNF6_CIS was analyzed into 1 assay endpoint. This assay endpoint, ATG_HNF6_CIS, was analyzed with bidirectional fitting relative to DMSO as the negative control and baseline of activity. Using a type of inducible reporter, measures of mRNA for gain or loss-of-signal activity can be used to understand the reporter gene at the transcription factor-level as they relate to the gene ONECUT1. Furthermore, this assay endpoint can be referred to as a primary readout, because this assay has produced multiple assay endpoints where this one serves a reporter gene function. To generalize the intended target to other relatable targets, this assay endpoint is annotated to the dna binding intended target family, where the subfamily is homeobox protein.
Human liver HepG2 cells are transiently transfected with multiple reporter transcription units (MRTUs) in 6-well plates using FuGene 6 reagent (Roche; 3 ml FuGene/1 mg DNA). The MRTU constructs are regulated by a cis-regulating element (promoter). […] A major difference between the CIS and TRANS system is that in CIS activities of endogenous TFs are measured, whereas the TRANS assay evaluates changes in activities of exogenous, chimeric NR-Gal4 proteins. […] At the end of 24 hour incubation, total RNA was isolated using TriZol reagent (Invitrogen). The isolated RNA is then reverse-transcribed using oligo(dT) primer and Mo-MLV reverse transcriptase (Invitrogen) with DNAse I (Ambion) treatment for 30 min. The one-tenth of the produced cDNA was amplified by PCR using Taq DNA polymerase (Invitrogen) and two reporter sequence-specific primers. The PCR products were fluorescently labeled by primer extension with 6-arboxyfluorescein (6-FAM) 5'-labeled reporter sequence-specific primer (2 min at 95 C, 20 s at 68 C and 10 min at 72 C) and these products were digested with 5U of HpaI (New England Biolabs) for 2h at 37 C. The fragments were purified using Qiaquick PCR columns (Qiagen), analyzed on an ABI 3130xL genetic analyzer (Applied Biosystems) with peak positions identified by using a set of X-rhodamine (ROX)-labeled MapMarker1000 molecular weight standards (BioVentures). The raw capillary electrophoresis data was processed using Attagraph software (Attagene).

Chain of Hepatocyte nuclear factor 6 (Homo sapiens) (Q9UBC0 whole entry, looked up): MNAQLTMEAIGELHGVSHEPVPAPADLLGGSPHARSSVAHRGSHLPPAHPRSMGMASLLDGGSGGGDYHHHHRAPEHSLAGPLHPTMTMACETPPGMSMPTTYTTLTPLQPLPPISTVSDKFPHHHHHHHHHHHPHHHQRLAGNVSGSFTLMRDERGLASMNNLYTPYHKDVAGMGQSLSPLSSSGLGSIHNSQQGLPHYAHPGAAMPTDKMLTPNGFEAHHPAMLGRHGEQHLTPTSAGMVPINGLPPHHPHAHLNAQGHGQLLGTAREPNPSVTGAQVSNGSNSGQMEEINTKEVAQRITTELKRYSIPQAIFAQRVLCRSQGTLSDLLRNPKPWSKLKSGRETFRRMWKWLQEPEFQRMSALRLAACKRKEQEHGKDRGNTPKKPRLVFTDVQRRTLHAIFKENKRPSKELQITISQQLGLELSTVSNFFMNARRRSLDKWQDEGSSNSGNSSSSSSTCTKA

Q: `CCO[Si](CC)(OCC)OCC` was tested. Which outcome did it give?
A: inactive

Q: With `CC(C)COC(=O)c1ccccc1` as the compound, how does the outcome read?
A: inactive

Q: `O=C(O)c1ccc(C(=O)O)c(C(=O)O)c1` was tested. Which outcome did it give?
A: inactive

Q: For `O=C(O)CS`, which outcome is on record?
A: inactive

Q: How did the outcome turn out when `Nc1cc([N+](=O)[O-])ccc1C(=O)O` was run?
A: inactive

Q: For `O=Cc1ccccc1O`, which outcome is on record?
A: inactive

Q: `CCNC(=S)NCC` was tested. Which outcome did it give?
A: inactive

Q: Which outcome does the source give for `CCC(C)(C)C1CCC(=O)CC1` here?
A: inactive

Q: Which outcome does the source give for `CCCCCCCCOC(=O)c1ccc(O)cc1` here?
A: inactive

Q: Which outcome does the source give for `CCCCOCCOC(=O)c1ccccc1C(=O)OCCOCCCC` here?
A: inactive

Q: With `CC(CO)(CO)[N+](=O)[O-]` as the compound, how does the outcome read?
A: inactive

Q: `CC(C)(CO)CO` was tested. Which outcome did it give?
A: inactive

Q: For `COc1ccc(C(C)=O)cc1`, which outcome is on record?
A: inactive

Q: Which outcome does the source give for `CCC(=O)OC/C=C(\C)CCC=C(C)C` here?
A: inactive

Q: `COc1cc(OC)c2ccc(=O)oc2c1` was tested. Which outcome did it give?
A: inactive

Q: With `CC(O)COCC(C)O` (stereo not given) as the compound, how does the outcome read?
A: inactive

Q: `C=C(C)C(N)=O` was tested. Which outcome did it give?
A: inactive

Q: How did the outcome turn out when `CC(C)OB(OC(C)C)OC(C)C` was run?
A: inactive

Q: For `FC(F)(F)c1ccc(Cl)c(Cl)c1`, which outcome is on record?
A: inactive

Q: `CC1COC(=O)O1` (stereo not given) was tested. Which outcome did it give?
A: inactive

Q: `CCCCCCCCOC(C)=O` was tested. Which outcome did it give?
A: inactive

Q: `Cc1cc(O)c2c(c1)C(=O)c1cc(O)cc(O)c1C2=O` was tested. Which outcome did it give?
A: inactive

Q: With `CN1CCc2cccc3c2[C@H]1Cc1ccc(O)c(O)c1-3` as the compound, how does the outcome read?
A: inactive

Q: Which outcome does the source give for `Cc1ccncc1` here?
A: inactive

Q: With `O=C(c1ccc(OCCN2CCCCC2)cc1)c1c(-c2ccc(O)cc2)sc2cc(O)ccc12` as the compound, how does the AC50 read?
A: 11.1 µM (active) and 21.4 µM (active)

Q: What about the outcome of the same compound?
A: inactive

Q: How did the outcome turn out when `C=C(C)C(=O)OCCC[Si](OC)(OC)OC` was run?
A: inactive

Q: Which outcome does the source give for `CCC(CC)CO` here?
A: inactive

Q: For `O=C1OC2(c3ccc(O)cc3Oc3cc(O)ccc32)c2ccccc21`, which outcome is on record?
A: inactive

Q: How did the outcome turn out when `CCCCCc1cccc(=O)o1` was run?
A: inactive

Q: `CCCCCCCCCCCCN1CCOCC1` was tested. Which outcome did it give?
A: inactive

Q: For `CCOC(=O)C=Cc1ccccc1`, which outcome is on record?
A: inactive

Q: For `[O-]/[N+](=N\O)c1ccccc1`, which outcome is on record?
A: inactive

Q: For `CC(C)(C)C1CCC(O)CC1` (stereo not given), which outcome is on record?
A: inactive

Q: Which outcome does the source give for `COc1ccccc1NC(=O)CC(C)=O` here?
A: inactive

Q: `CCCCC1CCCCC(=O)O1` (stereo not given) was tested. Which outcome did it give?
A: inactive

Q: With `CC1(C)[C@H](C=C(Cl)Cl)[C@H]1C(=O)OCc1cccc(Oc2ccccc2)c1` as the compound, how does the outcome read?
A: inactive

Q: With `OCC=Cc1ccccc1` as the compound, how does the outcome read?
A: inactive

Q: `C#C[C@]1(O)CC[C@H]2[C@@H]3CCc4cc(O)ccc4[C@H]3CC[C@@]21C` was tested. Which AC50 did it give?
A: 58.1 µM (active) and 100 µM (active)

Q: What about the outcome of the same compound?
A: inactive
